Each sequence was assayed on VDR:RXRa (NR concentration 270 nM, RXRa partner concentration 90 nM) (assay: PBM binding z-score (relative to random genomic background probes); higher = stronger binding; sequences stand for … in GC…GCGATTGACAGCGTAGAATGAAGG).
Method: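 Protein-binding microarray (Agilent 4x180K custom design, double-stranded 60-nt probes: 5' GC cap, 34-nt variable region, 24-nt constant primer region; full probe sequence given). Purified or IVT nuclear receptor:RXRα heterodimers (3:1 NR:RXRα, mostly 270:90 nM) or homodimers were incubated for 1 h in PBS with 2% milk and no ligand, then detected with Alexa488 antibodies. Fluorescence from o1-orientation probes (~5 replicates averaged) was converted to z-scores against 500 random hg19 background probes. Variable regions are seed direct-repeat (DR0–DR5) sites, all their single-nucleotide variants and half-site ablations.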

Row | Sequence | PBM binding z-score
1 | CTACCTAGGTGAACAAGGTCGTTGATTACTATTC | 5.37
2 | GCCTACGGGTCAAAGGTTATAGCATGAATAGAAT | 5.46
3 | ACTAGCAGGCCAAGGGTCATTCAAGATTAGTCCG | 3.49
4 | ATCTCTAGGTAAGACTCAGTACAGTGAAGAACGC | 0.435
5 | CTACCAAGGTGAACAAGGTCGTTTATTACTATTC | 6.54
6 | CCTAGCAGGCCGGGGTCACTCAAGCATTTCGCTT | 4.94
7 | ATAATGAGGTTAAGATCAGGGAAACAGAATACAT | 1.6
8 | AGTCAAAGTTCAGGACGAGGTAACGTGAAGCACG | 3.16
9 | CCGACTGGGGCATAAGGTTACCATCAGCCAGCCC | -0.0341
10 | CCGACTTGGGCATAAGGTTACCATAAGCCAGCCC | -0.311
11 | CATACAGGGTCAGCTAGGCCAGGGTAGGGACGGC | 3.64
12 | CCTACTGGGCCATCAGCTCATTGATATCAACGTT | -0.619
13 | CAAACTAGGTCACTGGAAGGTCAAAGTCCGCATG | 5.33
14 | TTACCAAGGTGAGCTGAGGTCGCTGATCCAACTC | 2.9
15 | CATTACGGGTCAAGGTTATAGCACGGGTGGTACG | 3.96
16 | TTACCATGGTGAAGGTCGTTGATCCCTCTGTAGA | 0.949
17 | ACAGACAGGTGAGTGAAGGTAACTCAGCTGGACG | -0.401
18 | TCGAGTAGGTTAGTCGGGGCATTGAGCCAACATA | 1.89
19 | TCATATAGGAAAACAGGTGAAAGTCCGTAAGTTA | 1
20 | TAGCCTAGGTCAGATCGGGCCAGTATGCGCTATA | 0.446

Row | Sequence | PBM binding z-score
21 | AGAATGAGGTTATTAAGATCAGCGAATTGCGGTC | 2.57
22 | CAAACTAGGTCAAGAGGTCAAGGTCCGCTTCCCG | 5.53
23 | TCATATAGGTAAATGCTAGGTGAACGTCCGATCT | 0.914
24 | GCTGCTAGGTCAAATGATGGTCAGCTAAAGCTCG | 1.96
25 | ATCGAAAGGTCGAGGTGCGTATAGAGAAAGGGAA | 2.16
26 | CCTAGTCGGTCAGGAGGTCACACACCGGATATGA | 3.97
27 | TCGGACAGGTGAAGGTAACTCAGGTACGCAGTCG | 0.531
28 | AGATGTAGGTTACATCCGGGTCATTCAGGCTATG | 4
29 | GCTATTAGTTGAAAGGGCAACCGAATGATTCTCG | 0.531
30 | CAAGCTAGGTCACGAAAGGTCAAAGTCGAATGAC | 6.88
31 | ACTAGCAGGCCGAGTTTGGGTCACTCAAACAAAG | 0.459
32 | ATCTCTAGGTAAAGATAGTCCAGTGAATGCAAAT | -0.0135
33 | CCGACTGGGGCATGGTTACCATAACGCACAGCCA | -0.609
34 | GCGACTGGGGCATCAGCAGGTTACCATAACTTAA | 0.0367
35 | CAAACTAGGTCAAAGCTCAAAGTCGAGCCAACCA | 1.74
36 | CGTAGTTGGTCAGGAGGTCACACACCGGATATGA | 3.86
37 | ATCTCTAGGTAAAGATAGTTCAGTCAATGCAAAT | 0.723
38 | AGAACGAGGGCAATGAGTTGAAAGCACGGGTGGC | 5.39
39 | TCATATAGGTAATACAGGTGAAAGTAGGCATCTA | 1.41
40 | ACTATTAGTTGAAACGAGGGCAACCGATAGGTTG | 1.63
